PubChem BioAssay (NCI)
Compounds without any hit were thinned out: in the full panel of roughly 83,000, 20% have a hit.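 Negative percent growth values reflect cell death: -40 means 40% of the cells present at the start died, and -100 means all died.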 A number with no mark means an inactive call. Calls of active or inactive are those of the source. The calls were made as follows: active = growth percent below 10; inactive = the rest.

The molecules below were run on OVCAR-4 ovarian (assay: NCI-60 one-dose screen, 48 h (100 = growth as untreated, 0 = no growth, -100 = all killed)). Conditions: 10 µM unless noted.
In the case of O=C(O)c1ccc(-n2cc(CNc3cc(F)c(F)c(F)c3)c(-c3ccc(F)cc3)n2)cc1, the growth is reported as 95.5%. With COc1cc2nc(Cl)nc(Nc3cccc(C4=Nc5c(N)nc(N)nc5NC(c5ccc(Cl)cc5)C4)c3)c2cc1OC (stereo not given) the growth was 101%. In the case of CNC(=O)c1cc(N2CCc3cc(NC(=O)Nc4ccc(Cl)c(C(F)(F)F)c4)ccc32)ccn1, the growth is reported as 55.9%. Molecule N=c1c2cc(-c3ccccc3)oc2ncn1/N=C/c1ccc(Br)cc1 has a growth of 19.7%. For NC(N)=Nc1ccc(Oc2cccc(NC(N)=Nc3ccc(Br)c(C(F)(F)F)c3)c2)cc1, the growth was 58.9%. CN(Cc1ccccc1)S(=O)(=O)/N=C1\NC(=O)NC1=C(Cl)Cl was tested, and the growth was 91.8%. For COc1ccc(S(=O)(=O)NCCCNc2nccc(-c3[nH]c(-c4ccccc4)nc3-c3ccc(Cl)c(O)c3)n2)cc1, the growth was 101%. With O=C(CN1CCN(c2cc(=O)n(-c3ccccc3)c3ccccc23)CC1)Nc1nc(-c2ccc(Cl)cc2)cs1 the growth was 19.7%. CC(=O)c1nnn(-c2c(C(=O)n3nc(C)cc3C)sc(=S)n2-c2ccccc2)c1C showed a growth of 100%. For O=C1[C@H]2Cc3c([nH]c4ccccc34)[C@@H](c3ccc(Br)cc3)N2C(=O)CN1C1CCN(CC2CCCCC2)CC1, the growth was -64% (active). Molecule NS(=O)(=O)c1ccc(Nc2nc(Nc3ccccc3)nc3nnc(SCC(=O)NC4CCCCC4)n23)cc1 has a growth of 108%. Work on Cn1ccnc1C(=O)/C=C/C=C/c1ccc(C(=O)Nc2ccc(F)cc2)cc1 yielded a growth of 45.7%. O=C1[C@H]2Cc3c([nH]c4ccccc34)[C@@H](c3ccc(Cl)cc3)N2C(=O)CN1C1CCN(Cc2ccccc2)CC1 gave a growth of 49.1%. With NC(N)=Nc1ccc(Oc2cccc(Nc3ccc(Br)c(C(F)(F)F)c3)c2)cn1 the growth was -75.2% (active). With CCn1c2ccccc2c2cc(-n3nncc3-c3ccccc3)ccc21 the growth was 43%. With CN1CCN(Cc2ccc(NC(=O)c3cncc(C#Cc4cnc5ccc(OCC(C)(C)O)nn45)c3)cc2C(F)(F)F)CC1 the growth was -2.05% (active). Cc1ccc(-n2c(/C=C3\C(=O)Nc4ccccc43)ccc2CO)cc1 showed a growth of 90.1%. Cc1c(F)cc(C(N)=O)cc1NCC(=O)Nc1ccc([N+](=O)[O-])cc1 showed a growth of 67.8%. CCOC(=O)c1c(N)c(C#N)cn1-c1cc(OC)c(OC)c(OC)c1 showed a growth of 107%. Work on O=c1[nH]c(Sc2sc3ccc(Cl)cc3c2CBr)nc(=S)[nH]1 yielded a growth of 40.7%. For CC(=O)c1ccc(Nc2nc(SCC(C)C)nc(-c3ccccc3)c2C#N)cc1, the growth was 103%. CS(=O)(=O)c1ncc(-c2ccccc2)cn1 gave a growth of 98.6%. With CNC(=O)c1c(NC(=O)c2ccccc2C(F)(F)F)sc2c1CCC(=O)C2 the growth was 16.2%. NC(N)=Nc1ccc(Nc2cccc(Oc3ccc(Cl)c(C(F)(F)F)c3)c2)cn1 showed a growth of 39.8%. Molecule CC(C)c1ccc(NCc2cn(-c3ccc(C(=O)O)cc3)nc2-c2cc(C(F)(F)F)cc(C(F)(F)F)c2)cc1 has a growth of 96.2%. In the case of COc1cc2nc(Cl)nc(Nc3cccc(C4=Nc5c(N)nc(N)nc5NC(c5ccccc5)C4)c3)c2cc1OC (stereo not given), the growth is reported as 96.7%. Molecule O=C(CCn1c[n+](CC(=O)c2ccc(F)cc2)c2ccccc21)Nc1cccc2cccnc12 has a growth of 52.3%. With COc1cc(-c2nc(-c3ccccc3)[nH]c2-c2ccnc(NCCCNS(=O)(=O)c3cccc(F)c3)n2)ccc1Cl the growth was 56.3%. N#Cc1c(NC(=O)c2cccc(C(F)(F)F)c2F)sc2c1CCC(=O)C2 was tested, and the growth was -36.3% (active). With COC[C@]12CCC(C)(C)C[C@H]1C1=CC[C@@H]3[C@@]4(C)CCCNC(C)(C)[C@@H]4CC[C@@]3(C)[C@]1(C)CC2 the growth was -18.9% (active).
